Records with an inconclusive call do not appear. The source made the active and inactive calls. Unless noted, calls follow the shape of the dose curve; as a rule, active = well fitted curve in the direction sought with a large enough effect in the repeat runs; inconclusive = weak or mixed curves; inactive = no such curve, though single readings can be large; an effect the other way counts as inactive or inconclusive.
Columns and labels:
[1] = qHTS assay for small molecules that induce genotoxicity in human embryonic kidney cells expressing luciferase-tagged ATAD5 (AID 651632); also: nearly all actives have a fitted effect of over 15% in size
Method in brief: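 Quantitative HTS in HEK293T expressing luciferase-tagged ATAD5, whose levels rise upon DNA damage. Exposure ran 16 hr at 37C and 5% CO2, with luminescence read 30 min after Amplite addition at room temperature.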

[2] = qHTS assay for small molecule agonists of the p53 signaling pathway - cell viability (AID 651633; calls by dose curve;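 also: p53RE-bla HCT reporter cells with a stable beta-lactamase p53 reporter; series mostly up to about 83 µM; nearly all actives have a fitted effect of over 30% in size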)
Method in brief: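 p53RE-bla cells, seeded at 4,000 per well and rested 5 h at 37 C/5% CO2, received compounds in DMSO for 16 h at 37 C. CellTiter-Glo was then added, and luminescence was read after 30 min at room temperature to gauge cytotoxicity.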

[3] = qHTS assay for small molecules that induce genotoxicity in human embryonic kidney cells expressing luciferase-tagged ATAD5 - cell viability (AID 651634; calls by dose curve; also: nearly all actives have a fitted effect of over 25% in size)
Method in brief: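 After 15.5 hr incubation with compound at 37C, 5% CO2, HEK293T ATAD5-luciferase cells received CellTiter-Fluor reagent; fluorescence intensity was quantified following 30 min at 37C.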

[4] = qHTS assay for small molecule disruptors of the mitochondrial membrane potential - cell viability (AID 720634; calls by dose curve;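 also: human HepG2 liver cancer cells; series mostly up to about 83 µM; nearly all actives have a fitted effect of over 20% in size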)
Method in brief: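 ATP-based luminescent viability readout (CellTiter-Glo, 30 min, room temperature) in HepG2 cells multiplexed with the m-MPI membrane potential dye; compound exposure lasted 1 hr at 37 C.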

[5] = qHTS assay for small molecule disruptors of the mitochondrial membrane potential (AID 720635)
Method in brief: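 HepG2 cells (2,000/well) attached overnight at 37C, then took compound for 1 hr at 37C, 5% CO2. Mito-MPS dye was added for 30 min; fluorescence was read at 490/535 nm (monomers) and 540/590 nm (aggregates).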

[6] = qHTS assay to test for compound auto fluorescence at 590 nm (red) in HepG2 cells (AID 720674)
Method in brief: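 Rose Bengal sodium served as the red fluorophore standard. HepG2 monolayers (overnight attachment, MEM with 10% FBS) were exposed to test compounds for 1 hr at 37 C and read at Ex 540/Em 590 nm.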

[7] = qHTS assay to test for compound auto fluorescence at 535 nm (green) in HepG2 cells (AID 720675)
[8] = qHTS assay to test for compound auto fluorescence at 460 nm (blue) in HEK293 cells (AID 720678)
Method in brief: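 Intrinsic compound fluorescence is recorded in live HEK293 cultures after overnight incubation at 37C, 5% CO2, using excitation 405 nm and emission 460 nm. Values are referenced to triamterene.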

[9] = qHTS assay to test for compound auto fluorescence at 590 nm (red) in HEK293 cells (AID 720679)
Method in brief: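 Red autofluorescence, HEK293 cells: 2,000 cells/well; attach 4-5 hr 37C; add 23 nL cpd or DMSO; incubate o/n 37C 5% CO2; read Ex540/Em590; Rose Bengal sodium reference.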

[10] = qHTS assay to test for compound auto fluorescence at 535 nm (green) in HEK293 cells (AID 720680)
[11] = qHTS assay to test for compound auto fluorescence at 460 nm (blue) in HEK293 cell free culture (AID 720681)
Method in brief: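 Test compounds were pinned into cell-free culture medium (DMEM with 10% FBS) and fluorescence was read directly at Ex/Em 405/460 nm. Signals were expressed as fluorescence equivalents of triamterene, with DMSO vehicle as control.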

[12] = qHTS assay to test for compound auto fluorescence at 535 nm (green) in HEK293 cell free culture (AID 720682)
Method in brief: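 Measurement is a direct plate read of green fluorescence (485 nm in, 535 nm out) after compound addition to serum-supplemented DMEM lacking cells, with fluorescein used to express intensities.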

[13] = qHTS assay to test for compound auto fluorescence at 590 nm (red) in HEK293 cell free culture (AID 720683)
Method in brief: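 Tox21 10K library compounds were pinned into cell-free DMEM with 10% FBS and fluorescence was read at excitation 540 nm. Activity is expressed as Rose Bengal sodium equivalency.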

[14] = qHTS assay to test for compound auto fluorescence at 590 nm (red) in HepG2 cell free culture (AID 720684)
Method in brief: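 Ex 540 / Em 590 nm read of compound in cell-free MEM (10% FBS). Rose Bengal sodium reference.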

[15] = qHTS assay to test for compound auto fluorescence at 460 nm (blue) in HepG2 cell free culture (AID 720685)
Method in brief: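 Cell-free plates of MEM plus 10% FBS received 23 nL compound or DMSO vehicle; blue-channel (405/460 nm) intensity scored against triamterene as reference fluorophore.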

[16] = qHTS assay to test for compound auto fluorescence at 535 nm (green) in HepG2 cell free culture (AID 720686)
[17] = qHTS assay to test for compound auto fluorescence at 460 nm (blue) in HepG2 cells (AID 720687)
Method in brief: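 Cells (2,000/well in MEM with 10% FBS) attached overnight at 37 C, then were exposed to compound or DMSO for 1 hr at 37 C, 5% CO2. Fluorescence read at Ex/Em 405/460 nm, expressed as triamterene-equivalent signal.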

[18] = target: Glucocorticoid receptor (Homo sapiens) (UniProt P04150); experiment: qHTS assay to identify small molecule agonists of the glucocorticoid receptor (GR) signaling pathway (AID 720691; active = well fitted activation curve with a large enough effect in the signal ratio in the repeat runs, not every such curve was filed as active; the % refers to the signal ratio)
Chain of Glucocorticoid receptor (Homo sapiens) (P04150 whole entry, looked up): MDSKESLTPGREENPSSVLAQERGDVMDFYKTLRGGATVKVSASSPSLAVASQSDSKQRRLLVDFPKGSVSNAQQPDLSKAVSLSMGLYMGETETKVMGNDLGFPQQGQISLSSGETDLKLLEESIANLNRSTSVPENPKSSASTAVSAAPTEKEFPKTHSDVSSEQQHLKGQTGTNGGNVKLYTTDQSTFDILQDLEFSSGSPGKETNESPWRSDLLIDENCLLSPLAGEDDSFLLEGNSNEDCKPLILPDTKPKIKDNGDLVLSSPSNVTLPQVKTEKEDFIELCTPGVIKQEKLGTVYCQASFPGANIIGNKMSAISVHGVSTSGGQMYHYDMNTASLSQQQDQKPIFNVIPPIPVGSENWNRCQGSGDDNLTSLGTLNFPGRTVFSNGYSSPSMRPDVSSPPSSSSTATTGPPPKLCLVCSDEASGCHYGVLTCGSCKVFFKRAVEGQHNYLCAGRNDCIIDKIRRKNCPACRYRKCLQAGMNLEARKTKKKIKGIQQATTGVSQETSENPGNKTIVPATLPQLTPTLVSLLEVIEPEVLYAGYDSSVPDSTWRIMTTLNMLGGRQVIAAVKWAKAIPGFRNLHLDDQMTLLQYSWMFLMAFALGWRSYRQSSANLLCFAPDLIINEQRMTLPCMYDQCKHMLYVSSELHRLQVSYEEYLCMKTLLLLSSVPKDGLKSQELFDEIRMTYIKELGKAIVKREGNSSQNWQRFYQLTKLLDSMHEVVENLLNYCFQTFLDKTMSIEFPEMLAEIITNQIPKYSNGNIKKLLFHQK
Method in brief: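 Cells: GR-bla HeLa, endogenous GR with stably integrated GRE-beta-lactamase reporter. Treatment 18 h, 37 C, compounds delivered in DMSO. Detection via LiveBLAzer B/G FRET substrate, 2 h RT, fluorescence intensity.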

[19] = target: Glucocorticoid receptor (Homo sapiens) (UniProt P04150); experiment: qHTS assay to identify small molecule antagonists of the glucocorticoid receptor (GR) signaling pathway (AID 720692; active = well fitted inhibition curve with a large enough effect in the signal ratio in the repeat runs, not every such curve was filed as active; the % refers to the signal ratio)
Method in brief: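 Quantitative HTS in antagonist format: HeLa cells expressing endogenous GR and a stably integrated GRE-bla reporter, stimulated with 5 nM dexamethasone (final) alongside test compounds for 18 h.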

[20] = qHTS assay for small molecule agonists of the p53 signaling pathway (AID 651631; calls by dose curve; also: nearly all actives have a fitted effect of over 15% in size)
Method in brief: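 Quantitative high-throughput format: 4,000 p53RE-bla HCT-116 cells/well, 5 h pre-incubation, 16 h compound exposure at 37 °C, 2 h room-temperature substrate step, fluorescence intensity measured.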
% is scaled to controls: 0 for no effect and ±100 for the full control effect.

NS(=O)(=O)c1cc2c(cc1C(F)(F)F)NCNS2(=O)=O
inactive: Potency [1] | outcome [2] | outcome [3] | outcome [4] | Potency [5] | fluorescence, relative to Rose Bengal [6] 0.362% [at 18.6 µM] | fluorescence, % of fluorescein control [7] -0.0771% [at 18.6 µM] | fluorescence, % of triamterene [8] -0.352% [at 18.6 µM] | fluorescence, % of fluorescent control [9] -0.333% [at 18.6 µM] | fluorescence, % of fluorescein [10] -0.0035% [at 18.6 µM] | fluorescence, % of fluorescent control [11] 0.05% [at 18.6 µM] | activity change [12] 0.0709% [at 18.6 µM] | fluorescence, % of fluorescent control [13] 0.0039% [at 18.6 µM] | fluorescence, % of Rose Bengal [14] -0.188% [at 18.6 µM] | fluorescence, % of fluorescent control [15] -0.157% [at 18.6 µM] | fluorescence, % of fluorescein control [16] 0.01% [at 18.6 µM] | fluorescence, % of fluorescent control [17] -0.066% [at 18.6 µM] | Potency [18]

NNC(=O)OCc1ccccc1
inactive: Potency [1] | outcome [2] | outcome [3] | outcome [4] | Potency [5] | outcome [6] | outcome [7] | outcome [8] | outcome [9] | outcome [10] | outcome [11] | outcome [12] | outcome [13] | outcome [14] | outcome [15] | outcome [16] | outcome [17]

CC(=O)OC/C=C(/C)CCC=C(C)C
inactive: Potency [1] | outcome [2] | outcome [3] | outcome [4] | Potency [5] | outcome [7] | outcome [8] | outcome [9] | outcome [10] | outcome [11] | outcome [12] | outcome [13] | outcome [14] | outcome [15] | outcome [16] | outcome [17] | Potency [18] | outcome [19]

CC(C)(C)C(=O)CCc1ccc(Cl)cc1
inactive: Potency [1] | outcome [2] | outcome [3] | outcome [4] | Potency [5] | outcome [6] | outcome [7] | outcome [8] | outcome [9] | outcome [10] | outcome [11] | outcome [12] | outcome [13] | outcome [15] | outcome [16] | outcome [17]

COC(=O)C(c1ccccc1Cl)N1CCc2sccc2C1 (centres undefined)
inactive: Potency [20] | outcome [3] | outcome [4] | Potency [5] | outcome [6] | outcome [7] | outcome [8] | outcome [9] | outcome [10] | outcome [11] | outcome [12] | outcome [13] | outcome [14] | outcome [15] | outcome [16] | outcome [17] | Potency [18] | outcome [19]

NC(=O)CC[C@@H](N)C(=O)O
inactive: Potency [1] | outcome [2] | outcome [3] | outcome [4] | Potency [5] | outcome [6] | outcome [7] | outcome [8] | outcome [9] | outcome [10] | outcome [11] | outcome [12] | outcome [13] | outcome [14] | outcome [15] | outcome [16] | outcome [17] | Potency [18]

Cc1ccc(OC(=O)CC(C)C)cc1
inactive: Potency [1] | outcome [2] | outcome [3] | outcome [4] | Potency [5] | outcome [7] | outcome [8] | outcome [9] | outcome [10] | outcome [11] | outcome [12] | outcome [13] | outcome [14] | outcome [15] | outcome [16] | outcome [17] | Potency [18]

Clc1cc(Cl)c(Cl)c(Cl)c1Cl
inactive: Potency [20] | outcome [2] | outcome [3] | outcome [4] | outcome [6] | outcome [7] | outcome [8] | outcome [9] | outcome [10] | outcome [11] | outcome [12] | outcome [13] | outcome [15] | outcome [16] | outcome [17] | Potency [18] | outcome [19]

Reference: PubChem BioAssay (Tox21)
